Reference: PubChem BioAssay (EPA / NIEHS)
Several values for one entry are separate records, joined by “and”; a condition that tells them apart may be missing. Identical values can stand only once. Records with an inconclusive call do not appear. A structure can be active in one record and inactive in another. Activity calls are given as the source filed them. How the source made its calls, unless noted: active means hit-call score of the fitted dose curve at least 0.9, where 1 is the maximum; inactive means score below 0.9.

Assays:
[1] = molecular target: Nuclear respiratory factor 1 (Homo sapiens) (UniProt Q16656); assay: ATG_NRF1_CIS: Attagene CIS-FACTORIAL HepG2 Assay for human Nuclear Respiratory Factor 1 (NRF1) Orphan Gene (AID 2282987); conditions: HepG2 NRF1 cis-element reporter, Attagene multiplex; actives raise or lower the signal
Nuclear respiratory factor 1 (Homo sapiens), sequence (Q16656 whole entry, looked up): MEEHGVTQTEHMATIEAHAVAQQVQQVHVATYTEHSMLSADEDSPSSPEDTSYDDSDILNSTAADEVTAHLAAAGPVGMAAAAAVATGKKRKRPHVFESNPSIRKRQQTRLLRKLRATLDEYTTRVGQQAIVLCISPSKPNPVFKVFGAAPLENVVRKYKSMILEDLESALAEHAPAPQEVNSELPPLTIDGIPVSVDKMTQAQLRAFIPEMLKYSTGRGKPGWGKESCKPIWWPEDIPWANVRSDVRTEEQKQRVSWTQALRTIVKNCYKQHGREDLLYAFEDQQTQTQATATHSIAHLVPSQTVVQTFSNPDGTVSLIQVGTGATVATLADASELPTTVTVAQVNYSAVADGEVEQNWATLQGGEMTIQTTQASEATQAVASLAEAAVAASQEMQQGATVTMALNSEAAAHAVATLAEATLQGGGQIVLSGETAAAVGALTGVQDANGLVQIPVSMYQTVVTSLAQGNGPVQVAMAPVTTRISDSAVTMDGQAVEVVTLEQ
Outline: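 Endogenous NRF1-driven reporter transcription in transfected HepG2 cells after 24 h treatment. Readout: RT-PCR products, 6-FAM labelled and resolved by capillary electrophoresis; changes fitted both directions relative to DMSO.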

[2] = ATG_NFI_CIS: Attagene CIS-FACTORIAL HepG2 Assay for human Nuclear Factor I (NFI) (AID 2282989); conditions: HepG2 cis-regulatory reporter, NFI response element transcription; actives raise or lower the signal
Outline: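 Multiplexed cis-reporter system in human HepG2 cells reports native TF activity as reporter mRNA induction 24 h post-dose. Fragments labelled with 6-FAM, HpaI-digested and resolved by capillary electrophoresis; activity fitted both directions versus DMSO.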

[3] = molecular target: Myc proto-oncogene protein (Homo sapiens) (UniProt P01106); assay: ATG_Myc_CIS: Attagene CIS-FACTORIAL HepG2 Assay for human Myelocytomatosis (Myc) Proto-Oncogene Transcription Factor (AID 2282990); conditions: HepG2, Attagene cis-reporter transcription factor activity; actives raise or lower the signal
Myc proto-oncogene protein (Homo sapiens), sequence (P01106 whole entry, looked up): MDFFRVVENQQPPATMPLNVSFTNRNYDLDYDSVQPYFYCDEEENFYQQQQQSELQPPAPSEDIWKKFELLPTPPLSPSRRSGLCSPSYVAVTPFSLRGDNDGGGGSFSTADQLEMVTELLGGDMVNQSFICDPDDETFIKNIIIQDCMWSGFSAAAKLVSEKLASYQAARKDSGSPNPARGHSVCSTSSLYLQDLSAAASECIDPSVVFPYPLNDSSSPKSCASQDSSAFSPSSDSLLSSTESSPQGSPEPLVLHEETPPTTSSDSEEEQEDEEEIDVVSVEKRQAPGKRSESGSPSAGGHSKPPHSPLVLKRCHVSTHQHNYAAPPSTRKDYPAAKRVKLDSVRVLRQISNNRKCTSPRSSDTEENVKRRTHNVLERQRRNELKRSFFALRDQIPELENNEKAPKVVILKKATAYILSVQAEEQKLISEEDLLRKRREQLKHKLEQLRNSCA
Outline: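 HepG2, transient MRTU transfection (cis promoters, endogenous TFs); 24 h dosing; TriZol RNA → oligo(dT) RT → PCR → 6-FAM primer extension → HpaI cut → CE. Bidirectional fit vs DMSO.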

[4] = ATG_NF_kB_CIS: Attagene CIS-FACTORIAL HepG2 Assay for human Nuclear Factor Kappa B (NF-kB) (AID 2282991); conditions: HepG2 Attagene cis-factorial NF-kB reporter mRNA; actives raise or lower the signal
Outline: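 Readout is reporter transcript level, gain or loss versus DMSO, measured 24 h post-dose via RT-PCR, fluorescent labelling and capillary electrophoresis. Human HepG2 liver cells carried transiently transfected CIS reporter constructs reflecting endogenous factors.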

[5] = ATG_NRF2_ARE_CIS: Attagene CIS-FACTORIAL HepG2 Assay for human Nuclear Factor Erythroid 2 Related Factor 2 (NFR2) response to Antioxidant Response Elements (ARE) (AID 2282992); conditions: HepG2 Attagene ARE/NRF2 reporter, transcription factor activity; actives raise or lower the signal
Outline: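 Endogenous transcription factor activity read out as reporter transcript levels (RT-PCR plus capillary electrophoresis, fluorescence) in transiently transfected HepG2 cells. Measured at 24 h after dosing; gain or loss of signal fitted versus DMSO.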

[6] = ATG_Oct_MLP_CIS: Attagene CIS-FACTORIAL HepG2 Assay for human Octamer-Binding Transcription Factor (Oct) (AID 2282993); conditions: HepG2 Attagene cis-factorial Oct reporter, mRNA; actives raise or lower the signal
Outline: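 After 24 h compound exposure, transfected HepG2 cells were lysed for total RNA; reporter-specific cDNA was PCR-amplified, fluorescently labelled and sized by capillary electrophoresis. Bidirectional curve fitting used DMSO as baseline.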

[7] = BSK_3C_TissueFactor: BioMAP Diversity Plus: 3C Assay for Tissue Factor Biomarker Activity (AID 2282997); conditions: BioMAP 3C HUVEC, tissue factor biomarker readout; actives raise or lower the signal
Outline: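 In this endothelial system, HUVEC are treated for 24 h and Tissue Factor is assessed by ELISA, normalised to DMSO.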

[8] = BSK_3C_uPAR: BioMAP Diversity Plus: 3C Assay for Urokinase-type plasminogen activator receptor (uPAR) Biomarker Activity (AID 2282998); conditions: BioMAP 3C HUVEC, uPAR biomarker ELISA; actives raise or lower the signal
Outline: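 Values derive from bidirectional curve fitting relative to DMSO, which served as baseline of activity. uPAR was measured by ELISA in human umbilical vein endothelial primary cultures 24 h after compound addition.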

[9] = BSK_3C_VCAM1: BioMAP Diversity Plus: 3C Assay for Vascular cell adhesion molecule 1 (VCAM1) Biomarker Activity (AID 2282999); conditions: BioMAP 3C HUVEC, VCAM1 ELISA, cytokine-stimulated; actives raise or lower the signal
Outline: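 Activity fitted in both directions relative to DMSO, with ELISA measurement of the surface marker on primary HUVEC (3C) at 24 h post-treatment; parallel SRB staining (0.1% SRB, TCA-fixed, 560 nm) flagged overt cytotoxicity.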

[10] = BSK_4H_Eotaxin3: BioMAP Diversity Plus: 4H Assay for Eotaxin 3 Biomarker Activity (AID 2283000); conditions: primary human endothelial cells (HUVEC); actives raise or lower the signal
Outline: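 ELISA quantitation of CCL26 (Eotaxin-3) protein from chemically dosed human vascular endothelial cells at 24 h; increases and decreases both scored relative to DMSO-treated baseline.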

[11] = read-out: Intercellular Adhesion Molecule 1 (ICAM1), ICAM1 (gene 3383); assay: BSK_3C_ICAM1: BioMAP Diversity Plus: 3C Assay for Intercellular Adhesion Molecule 1 (ICAM1) Biomarker Activity (AID 2283003); conditions: primary human endothelial cells (HUVEC); actives raise or lower the signal
Outline: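 Using DMSO as baseline, bidirectional curve fitting was applied to ICAM-1 ELISA signals from HUVEC in the 3C system, measured 24 h after compound addition.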

[12] = BSK_3C_Proliferation: Cell Proliferation Assessment in the BioMAP Diversity Plus: 3C Assay (AID 2283006); conditions: primary human endothelial cells (HUVEC);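 on AC50: potency may reflect either rise or fall in cell number versus DMSO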
Outline: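 Measured here: sulforhodamine B (0.1%) staining of TCA-fixed sub-confluent umbilical vein endothelial cultures 48 h post-dosing, absorbance 560 nm. DMSO served as negative control and baseline; both signal gain and loss were modelled.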

[13] = molecular target: Nuclear receptor subfamily 1 group I member 2 (Homo sapiens) (UniProt O75469); assay: ATG_PXR_TRANS: Attagene TRANS-FACTORIAL HepG2 Assay for human Pregnane X Receptor (PXR) (AID 2283008; active means hit-call score of the fitted dose curve at least 0.9, where 1 is the maximum)
Nuclear receptor subfamily 1 group I member 2 (Homo sapiens), sequence (O75469 whole entry, looked up, the tested form may be a part): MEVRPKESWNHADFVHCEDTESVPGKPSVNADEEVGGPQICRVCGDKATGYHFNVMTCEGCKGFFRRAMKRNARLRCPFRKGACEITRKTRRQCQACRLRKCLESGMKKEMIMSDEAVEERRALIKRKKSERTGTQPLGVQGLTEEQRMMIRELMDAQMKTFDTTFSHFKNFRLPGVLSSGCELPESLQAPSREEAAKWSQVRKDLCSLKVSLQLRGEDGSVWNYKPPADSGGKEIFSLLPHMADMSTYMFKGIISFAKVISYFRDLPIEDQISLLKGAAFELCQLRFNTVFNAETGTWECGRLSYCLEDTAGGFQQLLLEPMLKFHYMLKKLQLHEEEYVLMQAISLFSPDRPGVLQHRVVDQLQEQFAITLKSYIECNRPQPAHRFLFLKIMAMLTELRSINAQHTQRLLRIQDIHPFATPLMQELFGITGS
Outline: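 Transactivation by exogenous PXR–GAL4 fusion measured as reporter transcript induction after 24 h compound treatment of transfected human HepG2 cells. Read-out via RT-PCR and capillary electrophoresis of labelled fragments, fitted upward relative to DMSO.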

[14] = molecular target: human RAR-related Orphan Receptor beta (RORb), RORB (gene 6096) (UniProt Q92753); assay: ATG_RORb_TRANS: Attagene TRANS-FACTORIAL HepG2 Assay for human RAR-related Orphan Receptor beta (RORb) (AID 2283010; active means hit-call score of the fitted dose curve at least 0.9, where 1 is the maximum)
human RAR-related Orphan Receptor beta (RORb), RORB (gene 6096), sequence (Q92753 whole entry, looked up, the tested form may be a part): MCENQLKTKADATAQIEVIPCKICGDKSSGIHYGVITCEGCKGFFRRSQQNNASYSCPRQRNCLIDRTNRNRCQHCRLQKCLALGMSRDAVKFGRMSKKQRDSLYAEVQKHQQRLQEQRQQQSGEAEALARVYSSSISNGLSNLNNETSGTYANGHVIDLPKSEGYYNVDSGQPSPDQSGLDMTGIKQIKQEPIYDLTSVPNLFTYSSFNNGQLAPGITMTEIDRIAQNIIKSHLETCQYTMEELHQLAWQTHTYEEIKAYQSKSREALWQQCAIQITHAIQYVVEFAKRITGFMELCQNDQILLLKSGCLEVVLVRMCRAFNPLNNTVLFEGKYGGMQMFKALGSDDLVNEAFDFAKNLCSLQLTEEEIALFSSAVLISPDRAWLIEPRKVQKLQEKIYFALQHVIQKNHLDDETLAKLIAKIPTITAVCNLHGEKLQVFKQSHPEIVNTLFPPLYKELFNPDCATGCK
Outline: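 Multiplexed transcription-factor reporter assay: HepG2 cells transiently carrying NR-Gal4/GAL4-UAS constructs, 24 h treatment, mRNA quantified by RT-PCR plus capillary electrophoresis fluorescence; activity scored as induction over DMSO.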

[15] = molecular target: human RAR-related Orphan Receptor gamma (RORg), RORC (gene 6097) (UniProt P51449); assay: ATG_RORg_TRANS: Attagene TRANS-FACTORIAL HepG2 Assay for human RAR-related Orphan Receptor gamma (RORg) (AID 2283011; active means hit-call score of the fitted dose curve at least 0.9, where 1 is the maximum)
human RAR-related Orphan Receptor gamma (RORg), RORC (gene 6097), sequence (P51449 whole entry, looked up, the tested form may be a part): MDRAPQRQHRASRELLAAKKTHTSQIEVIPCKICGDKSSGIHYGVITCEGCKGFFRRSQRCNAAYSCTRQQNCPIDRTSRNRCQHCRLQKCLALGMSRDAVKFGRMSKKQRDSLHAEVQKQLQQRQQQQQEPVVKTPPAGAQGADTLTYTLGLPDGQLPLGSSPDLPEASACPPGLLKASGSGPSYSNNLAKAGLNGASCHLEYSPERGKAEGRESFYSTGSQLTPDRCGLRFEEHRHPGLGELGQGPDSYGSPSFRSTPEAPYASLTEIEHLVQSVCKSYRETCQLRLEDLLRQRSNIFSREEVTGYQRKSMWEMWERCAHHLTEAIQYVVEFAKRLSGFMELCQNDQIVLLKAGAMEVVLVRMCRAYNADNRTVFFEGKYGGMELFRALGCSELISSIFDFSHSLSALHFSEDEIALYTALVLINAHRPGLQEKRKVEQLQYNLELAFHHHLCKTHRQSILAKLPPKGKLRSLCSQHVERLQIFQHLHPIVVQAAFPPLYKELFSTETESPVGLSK
Outline: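 Chimeric RORg-Gal4 transactivation in transfected HepG2; 24 h exposure; RT-PCR/capillary electrophoresis readout of reporter mRNA, DMSO baseline.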

[16] = molecular target: human Retinoic Acid Receptor beta (RARb), RARB (gene 5915) (UniProt P10826); assay: ATG_RARb_TRANS: Attagene TRANS-FACTORIAL HepG2 Assay for human Retinoic Acid Receptor beta (AID 2283004; active means hit-call score of the fitted dose curve at least 0.9, where 1 is the maximum)
human Retinoic Acid Receptor beta (RARb), RARB (gene 5915), sequence (P10826 whole entry, looked up, the tested form may be a part): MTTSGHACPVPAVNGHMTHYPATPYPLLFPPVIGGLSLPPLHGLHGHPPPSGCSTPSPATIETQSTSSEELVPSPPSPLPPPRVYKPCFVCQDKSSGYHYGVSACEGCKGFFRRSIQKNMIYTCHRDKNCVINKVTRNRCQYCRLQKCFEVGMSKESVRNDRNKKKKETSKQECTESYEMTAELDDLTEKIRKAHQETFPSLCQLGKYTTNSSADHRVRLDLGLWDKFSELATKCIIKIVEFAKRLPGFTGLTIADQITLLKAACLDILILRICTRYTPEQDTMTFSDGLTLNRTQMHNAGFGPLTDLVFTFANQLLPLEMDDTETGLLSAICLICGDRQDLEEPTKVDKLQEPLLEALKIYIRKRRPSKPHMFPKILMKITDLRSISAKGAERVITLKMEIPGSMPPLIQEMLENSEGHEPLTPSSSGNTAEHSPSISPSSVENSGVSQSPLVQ
Outline: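 Fluorescent capillary-electrophoresis detection of GAL4-UAS reporter mRNA defines the endpoint, with induction over DMSO-treated wells scored as activity. Transiently transfected human hepatoma HepG2 cells expressing exogenous NR–Gal4 proteins are exposed to test chemicals for 24 h.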

[17] = molecular target: Retinoic acid receptor alpha (Homo sapiens) (UniProt P10276); assay: ATG_RARa_TRANS: Attagene TRANS-FACTORIAL HepG2 Assay for human Retinoic Acid Receptor alpha (RARa) (AID 2283005; active means hit-call score of the fitted dose curve at least 0.9, where 1 is the maximum)
Retinoic acid receptor alpha (Homo sapiens), sequence (P10276 whole entry, looked up, the tested form may be a part): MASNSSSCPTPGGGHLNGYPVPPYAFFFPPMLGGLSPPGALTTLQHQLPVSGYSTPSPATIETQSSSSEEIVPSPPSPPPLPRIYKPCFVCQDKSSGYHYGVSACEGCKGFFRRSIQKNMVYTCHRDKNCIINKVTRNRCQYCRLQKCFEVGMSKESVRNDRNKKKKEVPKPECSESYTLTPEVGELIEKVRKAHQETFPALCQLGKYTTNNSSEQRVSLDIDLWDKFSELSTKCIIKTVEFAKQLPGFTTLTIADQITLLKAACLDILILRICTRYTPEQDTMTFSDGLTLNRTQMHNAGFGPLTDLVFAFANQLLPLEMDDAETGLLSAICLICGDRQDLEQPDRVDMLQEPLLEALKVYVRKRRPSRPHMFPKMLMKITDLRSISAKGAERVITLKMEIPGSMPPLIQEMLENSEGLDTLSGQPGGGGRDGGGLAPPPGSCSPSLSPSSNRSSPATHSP
Outline: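 Reporter transcripts, measured by RT-PCR with fluorescent labeling and capillary electrophoresis after 24 h dosing, reflect activity of an exogenous human RARa–GAL4 fusion in transiently transfected HepG2. Fitted for increase relative to DMSO.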

[18] = molecular target: Peroxisome proliferator-activated receptor gamma (Homo sapiens) (UniProt P37231); assay: ATG_PPARg_TRANS: Attagene TRANS-FACTORIAL HepG2 Assay for human Peroxisome Proliferator-activated Receptor-gamma (PPARg) (AID 2283007; active means hit-call score of the fitted dose curve at least 0.9, where 1 is the maximum)
Peroxisome proliferator-activated receptor gamma (Homo sapiens), sequence (P37231 whole entry, looked up, the tested form may be a part): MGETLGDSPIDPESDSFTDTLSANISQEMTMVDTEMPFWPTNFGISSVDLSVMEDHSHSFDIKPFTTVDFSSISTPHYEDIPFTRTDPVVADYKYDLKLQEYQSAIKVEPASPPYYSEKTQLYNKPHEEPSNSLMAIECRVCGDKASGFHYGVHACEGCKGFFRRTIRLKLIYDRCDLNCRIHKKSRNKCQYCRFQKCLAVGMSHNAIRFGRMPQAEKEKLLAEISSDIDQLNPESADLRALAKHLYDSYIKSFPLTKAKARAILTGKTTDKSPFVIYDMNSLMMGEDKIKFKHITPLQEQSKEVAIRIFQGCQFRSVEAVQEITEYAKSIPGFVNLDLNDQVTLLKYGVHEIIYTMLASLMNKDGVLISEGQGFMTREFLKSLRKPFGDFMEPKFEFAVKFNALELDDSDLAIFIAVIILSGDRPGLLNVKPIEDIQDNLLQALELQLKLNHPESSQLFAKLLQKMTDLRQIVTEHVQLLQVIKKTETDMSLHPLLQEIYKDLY
Outline: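 After 24 h of chemical exposure, transfected HepG2 cells carrying PPARγ-Gal4 chimera reporter constructs are lysed for RNA. Reporter transcripts are measured by RT-PCR and capillary electrophoresis with fluorescent labelling, and gain of signal is fitted versus DMSO.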

[19] = molecular target: human Retinoic Acid Receptor gamma (RARg), RARG (gene 5916) (UniProt P13631); assay: ATG_RARg_TRANS: Attagene TRANS-FACTORIAL HepG2 Assay for human Retinoic Acid Receptor gamma (RARg) (AID 2283009; active means hit-call score of the fitted dose curve at least 0.9, where 1 is the maximum)
human Retinoic Acid Receptor gamma (RARg), RARG (gene 5916), sequence (P13631 whole entry, looked up, the tested form may be a part): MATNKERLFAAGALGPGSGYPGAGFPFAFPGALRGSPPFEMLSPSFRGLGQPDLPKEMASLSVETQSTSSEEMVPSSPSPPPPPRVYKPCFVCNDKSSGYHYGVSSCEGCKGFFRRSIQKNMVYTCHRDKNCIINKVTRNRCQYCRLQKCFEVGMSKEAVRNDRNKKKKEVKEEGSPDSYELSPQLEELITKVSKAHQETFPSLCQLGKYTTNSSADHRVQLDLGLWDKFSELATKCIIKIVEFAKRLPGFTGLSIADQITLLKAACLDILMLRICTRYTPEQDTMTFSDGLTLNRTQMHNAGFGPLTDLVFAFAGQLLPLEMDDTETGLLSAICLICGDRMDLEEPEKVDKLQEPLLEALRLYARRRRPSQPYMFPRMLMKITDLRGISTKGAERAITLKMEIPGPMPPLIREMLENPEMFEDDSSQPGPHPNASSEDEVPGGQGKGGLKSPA
Outline: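 Gain-of-signal relative to DMSO is reported from fluorescent capillary electrophoresis of RT-PCR reporter products. These came from HepG2 cells expressing transfected RARg-GAL4 chimeras with UAS reporters, harvested 24 h after dosing.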

Measured: AC50

O=C(O)C(F)(F)C(F)(F)C(F)(F)C(F)(F)C(F)(F)C(F)(F)C(F)(F)F
active: [5] 84.7 µM [middle of 4 runs] | [8] 1.51 µM
inactive: [1] | [2] | [3] | [4] | [6] | [7] | [8] | [9] | [10] | [11] | [12] | [13] | [14] | [15]

CCc1ccc(C(=O)NN(C(=O)c2cc(C)cc(C)c2)C(C)(C)C)cc1
active: [4] 9.92 µM | [5] 9.92 µM | [8] 20 µM
inactive: all other assays above

Oc1ccc(Cl)cc1Cc1ccccc1
inactive: [1] | [2] | [3] | [4] | [5] | [6] | [16] | [17] | [18] | [13] | [19] | [14]
active: [2] 13.1 µM | [3] 6.37 µM | [4] 16.7 µM | [5] 8.4 µM [middle of 9 runs] | [6] 6.94 µM and 8.1 µM and 14.8 µM | [7] 32.4 µM [middle of 7 runs] | [8] 29.2 µM [middle of 7 runs] | [9] 34.9 µM [middle of 7 runs] | [10] 34.4 µM [middle of 7 runs] | [11] 37.1 µM [middle of 7 runs] | [12] 24.8 µM [middle of 7 runs] | [18] 8.85 µM [middle of 4 runs] | [13] 6.4 µM [middle of 5 runs]

COc1cc(OC)nc(NC(=O)NS(=O)(=O)c2cc(NC=O)ccc2C(=O)N(C)C)n1
not listed: [14] | [15] | [18]
inactive: all other assays above

O=C(Nc1ccccc1)Nc1cnns1
active: [2] 80.9 µM | [5] 50 µM | [6] 71.8 µM | [12] 20 µM
not listed: [14] | [19]
inactive: all other assays above
